Data on 40 compounds can be found in PubChem BioAssay (NCI).

Compounds without any hit were thinned out: in the full panel of roughly 83,000, 20% have a hit.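 Activity criterion: percent growth below 10, measured after cells in 96-well plates were exposed to a single compound concentration for 48 hours.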 Calls of active or inactive are those of the source.

The test system of this test is SN12C renal. Description: NCI-60 one-dose screen, 48 h (100 = growth as untreated, 0 = no growth, -100 = all killed). The settings on record: 10 µM unless noted. How it is done:
Growth inhibition of the SN12C human tumor cell line is measured as a screen for anti-cancer activity. Cells are grown in 96 well plates and exposed to the test compound for 48 hours. Compounds are tested at a single concentration, which is 10^-5 M for most compounds. The reported endpoint is percent growth (GI% or GIPRCNT), where numbers from 0 - 100% represent growth inhibition, and numbers from -100% - 0 represent cell death. For example, a value of 40 represents 60% growth inhibition. A value of 0 means no net growth occurred over the course of the experiment. A value of -40 indicates 40% of cells at the beginning of the experiment died by the end of the experiment. A value of -100 means all cells are dead at the end of the experiment.
NCI-60 Human Tumor Cell Lines Screen was performed using the standard one-dose NCI protocol, which is described in more detail at https://dtp.cancer.gov/discovery_development/nci-60/default.htm.
Compounds with GIPRCNT values below 10 were considered active. Activity score was based on GIPRCNT using the following formula: […]
Score is 0 for GIPRCNT values of 100 or above, 50 for GIPRCNT values of 0, and 100 for GIPRCNT values of -100.
`OCCc1ccc(Cl)cc1`: the growth was 94.9% (inactive).
With `CCc1ccccc1C(=O)N(CC)CC` the figure was 105% (inactive).
With `COC1=C(OC)C(=O)C(SC/C=C(\C)CCCC(C)CCCC(C)CCCC(C)C)=CC1=O` (stereo not given) the figure was 15.4% (inactive).
With `NC(=S)N/N=C/c1ccc(Cl)cc1` the figure was 128% (inactive); with `CC(C)(C)CC1(C)NC(=O)NC1=O` (stereo not given), 110% (inactive); with `c1ccc2c(NCCCN3CCN(CCCNc4c5ccccc5nc5ccccc45)CC3)c3ccccc3nc2c1`, -35.9% [100 µM] (active).
With `CC(=O)OC/C(C)=C\CC(C)COC(C)=O` (stereo not given), the growth was 99.6% (inactive).
With `C/C(Cc1ccccc1)=N\O` the figure was 107% (inactive); with `CCOC(=O)C(CCC#N)(CCC#N)C(=O)OCC`, 105% (inactive); with `CCOC(=O)C(C#N)=C1CCN(C)CC1`, 97% (inactive).
With `Cn1c(=O)c2[nH]c(CC(=O)O)nc2n(C)c1=O` the figure was 104% (inactive).
As to `COc1ccc(-c2csc(NC(=O)Nc3nc(-c4ccc(OC)cc4)cs3)n2)cc1`, the growth was 93.6% (inactive).
With `CCOS(=O)(=O)c1ccc([N+](=O)[O-])cc1` the figure was 101% (inactive).
With `CCOC(=O)Nc1nccs1` the figure was 97.8% (inactive); with `Cn1c(=O)c2[nH]c(CCCCC(=O)O)nc2n(C)c1=O`, 104% (inactive).
With `Nc1nc(N)nc(N2CCCCC2)n1`, the growth was 102% (inactive).
With `COc1ccc2c(ccc[n+]2C)c1`, the growth is 104% (inactive).
Take `CN(C)Cc1ccccn1`: the growth was 100% (inactive).
With `CSc1nc2[nH]ncc2c(=O)[nH]1` the figure was 101% (inactive); with `NC(=S)N/N=C/c1ccc(OC(=O)COc2ccccc2)cn1`, 34.7% (inactive); with `O=Cc1ccc(F)cc1`, 98% (inactive).
With `C/C(O)=C(/C=N\C(=S)Nc1ccc(S(=O)(=O)Nc2nccs2)cc1)C(=O)Nc1ccccc1C` the figure was 87.5% (inactive); with `O=C(Oc1ccccc1Cl)c1ccc(Cl)cc1Cl`, 98.3% (inactive); with `O=Cc1ccc(O)c(O)c1`, 94.9% (inactive).
With `N#Cc1ccc2nc[nH]c2c1` the figure was 110% (inactive); with `CC(C)NC(=O)OCc1c(COC(=O)NC(C)C)c(-c2ccc(Cl)cc2)n2c1CCC2`, 38.2% (inactive).
With `C(=C\c1ccncc1)/c1ccncc1`, the growth was 101% (inactive).
With `CC(C)(C)[Si](C)(C)OCC1OC(n2cnc3c(N)ncnc32)CC1OS(C)(=O)=O` (stereo not given) the figure was 101% (inactive); with `CN(C(=S)S(=O)(=O)C12CC3CC(CC(C3)C1)C2)c1ccccc1`, 90.4% (inactive).
With `Cc1cc(=O)n(Nc2ccccc2)c(O)c1C#N`, the growth was 99.4% (inactive).
Regarding `NC(CCl)=NCC12CC3CC(CC(C3)C1)C2`, the growth was 9.41% (active).
On to `Cc1onc(-c2ccccc2Cl)c1C(=O)Cl`, for which the growth was 95.7% (inactive).
With `NNC(=O)N/N=C1\C(=O)N(c2nccs2)C(=O)C(=O)C1c1nc2ccccc2s1` (stereo not given) the figure was 96% (inactive).
With `N#C/C(=C\c1ccc2c(c1)OCO2)c1ccccc1` the figure was 89.3% (inactive); with `C=CCc1cc(OC)c(O)c(OC)c1`, 102% (inactive).
With `CCNc1ccc2ccccc2c1N=Nc1ccc(N=Nc2ccccc2)cc1` the figure was 96% (inactive); with `O=C(O)CC1=CCCCC1`, 104% (inactive).
`CCN(CC)CCCC(C)NC(=S)N/N=C(\C)c1ccccn1` (stereo not given): the growth is 35.9% (inactive).
On to `CC(C)c1ccc(C(=O)OCCCl)cc1`, for which the growth was 99.3% (inactive).
With `O=C(O)CSCC(=O)Nc1cc(C(F)(F)F)ccc1Cl` the figure was 102% (inactive).
